Lassa entry inh = blocks Lassa virus binding to or entry into cells; Lassa virus pseudotype entry inhibition, cell reporter; Potency, µM (titrated, usually from 37.9 µM), usual class: inhibitors; 1.2% of 300,000 active; calls by dose curve; tested in HEK293 cells; further: nearly all actives have a fitted effect of over 50% in size
Shiga inhibitor = blocks Shiga toxin action in Vero cells. Vero cells, Shiga toxin protein synthesis inhibition reporter. inhibition, % at 38.7 µM. 9.2% of 290,000 active; in the data active means inhibition mostly above about 28%, no sharp cut-off; inactive means mostly below about 43%
Cycloheximide cs = counter-screen hit for Shiga toxin inhibitors, cycloheximide | cell reporter, cycloheximide protein synthesis inhibition counterscreen | max response, % | 12% of 300,000 active; in the data active means max response mostly above about 13%, no sharp cut-off; inactive means mostly below about 14%; further: read at 38.3 µM for the half of the compounds with a filed dose
Pf growth 48h = P. falciparum growth inhibition at 48 hours (one generation) | P. falciparum luciferase growth in erythrocytes, 48 h | Potency, µM (doses to about 28.7 µM), hits mostly inhibitors | 5.9% of 310,000 active | AID 504832
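In quantitative HTS format, infected erythrocytes bearing luciferase-reporter parasites were treated for a single generation at 37 C. Luminescence after adding detection reagent served as the growth measure.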
Pf growth 96h = P. falciparum growth inhibition at 96 hours | P. falciparum luciferase reporter growth, 96 h | AID 504834 | Potency, µM (highest dose often 28.7 µM), actives largely listed as inhibitors | 6.9% of 320,000 active
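Two-generation exposure (96 h) targets delayed-death phenotype. Reporter parasites carrying integrated firefly luciferase, in red cells at 2% hematocrit and 0.05% parasitemia final, kept at 37 C, 5% CO2; luminescence loss indicates inhibition.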
MARV entry inh = Marburg virus entry inhibition; Marburg virus pseudotyped entry inhibition, cell reporter; Potency, µM (titrated, usually from 37.8 µM), most hits filed as inhibitors; 1.8% of 300,000 active; calls by dose curve; tested in HEK293 cells
Hits are given with their value; . = inactive; ? = inconclusive; / = no result given; ! = not confirmed by another sample; [ ] = another dose, or the depositor's remark. An excerpt weighted towards active compounds, which were near 19% of everything screened. Unless noted, the call rests on the fitted dose curve; in most records, active means well fitted inhibition curve with a large enough effect; inconclusive means small, poorly fitted or top-dose-only effect, or another doubt; inactive means no such curve, though single readings can be large or run the other way.

SMILES	Lassa entry inh	Shiga inhibitor	Cycloheximide cs	Pf growth 48h	Pf growth 96h	MARV entry inh
O=C(Cc1ccc(Br)cc1)Nc1ccccc1Cl	.	.	.	.	.	.
Cc1c(CCOC(=O)c2ccc(Cl)cc2Cl)sc[n+]1CC(=O)c1ccccc1	.	/	/	/	/	.
C=CCOc1cccc(/C=C2\C(=O)N(Cc3ccc(C)cc3)C(C)=C2C(=O)OC)c1	?	.	.	15µM	6.6µM	?
COc1cccc(C2C(C(=O)Nc3ccc(Cl)cc3)=C(C)Nc3nc4ccccc4n32)c1 (stereo unspecified)	.	/	/	/	/	.
CCOc1ccccc1NC(=O)c1cc2c(=O)n(Cc3cccnc3)ccc2nc1C	.	/	/	/	/	/
Cc1nn(C)cc1CN(C)C(=O)c1cc2nc(-c3ccco3)cc(C(F)(F)F)n2n1	.	.	.	?	.	?
CCN(CC)C(=O)N[C@H]1C[C@@H]2c3cccc4[nH]cc(c34)C[C@H]2N(C)C1	.	.	.	?	0.93µM	.
CN(C)CC/C=C1\c2ccccc2Sc2cc(F)c(Cl)cc21	?	/	/	/	/	14µM
Cc1cc(C)c2c(c1)/C(=N/NC(=O)c1cc(C)oc1C)CCC2	.	.	36	?	.	.
C(=N\Nc1nc(-c2ccccc2)cs1)/c1cccs1	?	105.1	67.8	.	?	?
Cc1ccc(NC(=O)CCNS(=O)(=O)c2ccc3c(c2)c(=O)n(C)c(=O)n3C)cc1C	/	.	.	.	?	/
CCN(CC)S(=O)(=O)c1ccc(NC(=O)Nc2cccc(C(F)(F)F)c2)cc1	?	.	.	5.2µM	/	?
COc1ccc(C(=O)CC(=O)C(=O)Nc2ccc([N+](=O)[O-])cc2C)cc1	?	.	.	.[0.00184 µM]	.	.
Cc1cc2c(cc1C)C(c1ccsc1)CC(=O)N2 (stereo unspecified)	/	.	.	.	4.7µM	/
Cc1cccc(NC(=O)NC2CCCCCCC2)c1C	.	.	.	.	?	.
CC(C)=NNc1nc2c(c(=O)[nH]c(=O)n2C)n1CCCc1ccccc1	.	.	.	?	?	.
COc1ccc(CNC(=O)c2c3c(nc4ccccc24)C(=O)N(C2CCCCC2)C3)c(OC)c1	.	/	/	/	/	?
N/C(=N\OC(=O)c1ccc(Cl)cc1)c1ccc(Cl)cc1	?	54	21	?	2.6µM	?
Cc1ccc(-n2c(C)cc3c2CCCC3=O)cc1	.	.	.	10µM	.	.
c1coc(-c2nc3cc4ccccc4cc3nc2-c2ccco2)c1	/	66	26	/	/	/
CN(CC(=O)NCc1ccc(Cl)cc1)S(=O)(=O)c1cccc2nsnc12	.	.	.	.	?	.
NC(=O)CCn1c(=O)oc2ccccc21	.	.	.	.	.	.
c1ccc(CN(CC2=NCCN2)c2ccccc2)cc1	?	.	.	.	12µM!	?
Cc1c(NC(=O)C(F)(F)F)ccc2nc3c(=O)n(C)c(=O)n(C)c3nc12	?	/	/	/	/	.
COc1cc(/C=N/NC(=O)c2nonc2C)ccc1O	.	63	.	.	.	.
SMILES	Lassa entry inh	Shiga inhibitor	Cycloheximide cs	Pf growth 48h	Pf growth 96h	MARV entry inh
COc1ccccc1NC(=O)c1ccc(NC(=O)COC(=O)c2ccc(O)cc2)cc1	/	/	/	?	.	/
CCOc1ccc2nc(NC(=O)c3cccn(Cc4ccc(Cl)cc4)c3=O)sc2c1	.	/	/	/	/	/
O=C(Nc1ccccc1Cl)c1ccccc1	.	148	30	.	.	.
Cc1c(C(C)(C)C)s/c(=N/S(=O)(=O)c2ccccc2)n1C	/	.	.	?	.	/
O=C(O)CSC(=S)N1CCCC1	/	.	.	.	.	/
O=C(CCc1ccc(F)c(F)c1)NC1CCCN(Cc2ccc(Cl)cc2)C1 (stereo unspecified)	.	.	.	.	9.28µM	11.2µM
COC(=O)/C(=C\Nc1ccc(Cl)c2ccccc12)c1ncc(C(F)(F)F)cc1Cl	?	.	.	/	.	.
CN(c1ccccc1)S(=O)(=O)c1ccc(C(=O)Nc2nccs2)cc1	/	.	.	/	?	/
CCN(CC)C(=O)CSc1nnnn1-c1ccc(F)c(Cl)c1	/	.	.	.	.	/

Source: PubChem BioAssay
